In PMC12820563, “FoxP3 forms a head-to-head dimer in vivo and stabilizes its multimerization on adjacent microsatellites”:
The full ranking holds about 16,000 sequences; the median of “rpm ratio (pull-down/input)” is about 0.5, and the highest 2% start at about 5.5. Shown is part of a subset that was picked to be rich in the highest values.

Target: T1, MBP-FoxP3dN (Mus musculus, UniProt Q99JB6 188-423)
T1 sequence: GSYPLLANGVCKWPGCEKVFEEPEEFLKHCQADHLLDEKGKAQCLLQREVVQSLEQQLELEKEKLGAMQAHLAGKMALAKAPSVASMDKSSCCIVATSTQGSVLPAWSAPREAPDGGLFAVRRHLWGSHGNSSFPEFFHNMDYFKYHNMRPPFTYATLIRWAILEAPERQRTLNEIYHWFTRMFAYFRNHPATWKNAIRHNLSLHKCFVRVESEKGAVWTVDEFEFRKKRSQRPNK
Assay: PD-seq (MBP pull-down with sequencing); 20 mM Tris-HCl pH 7.5, 100 mM NaCl, 1.5 mM MgCl2, 0.4 uM protein, 0.1 uM dsDNA library, 30 min, room temperature, amylose pull-down; high values mean tight binding
Conditions: protein: recombinant; tags: His6-MBP; chain copies: 2; dsDNA, one strand shown
Summary of the method: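 A degenerate double-stranded DNA library, filled in with Klenow, was added at 0.1 µM to 0.4 µM His6-MBP-tagged mouse FoxP3 or FoxP1 fragment lacking the N-terminus, expressed in E. coli. Incubation lasted 30 min at room temperature in Tris pH 7.5 buffer with NaCl and MgCl2, after which complexes were collected on amylose resin, washed three times, digested with proteinase K to free the DNA, barcoded by PCR and sequenced by Illumina. Binding is the pooled-replicate reads-per-million enrichment of pull-down over input.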

Row | Sequence | binding signal
1 | GATGATTGTTCTCCCAGCTGATGAATTGGCCCGGTCGAGTAAACAAATTTTCCTAATCTTTCTGTTCAAGCGCCATCTAC | 0.201 RPM ratio (pull-down/input)
2 | GATGATTGTTCTCCCAGCTGATGAATTTCGCAAATCGAGTAAACAAATTTTCCTAATCTTTCTGTTCAAGCGCCATCTAC | 0.634 RPM ratio (pull-down/input)
3 | GATGATTGTTCTCCCAGCTGATGAATTTTGTGCCTCGAGTAAACAAATTTTCCTAATCTTTCTGTTCAAGCGCCATCTAC | 1.84 RPM ratio (pull-down/input)
4 | GATGATTGTTCTCCCAGCTGATGAATTTGGTGGCTCGAGTAAACAAATTTTCCTAATCTTTCTGTTCAAGCGCCATCTAC | 1.09 RPM ratio (pull-down/input)
5 | GATGATTGTTCTCCCAGCTGATGAATTTGGTTGGTCGAGTAAACAAATTTTCCTAATCTTTCTGTTCAAGCGCCATCTAC | 2.96 RPM ratio (pull-down/input)
6 | GATGATTGTTCTCCCAGCTGATGAATTTCCCTTCTCGAGTAAACAAATTTTCCTAATCTTTCTGTTCAAGCGCCATCTAC | 0.295 RPM ratio (pull-down/input)
7 | GATGATTGTTCTCCCAGCTGATGAATTTGCTGACTCGAGTAAACAAATTTTCCTAATCTTTCTGTTCAAGCGCCATCTAC | 5.1 RPM ratio (pull-down/input)
8 | GATGATTGTTCTCCCAGCTGATGAATTATGTTTGTCGAGTAAACAAATTTTCCTAATCTTTCTGTTCAAGCGCCATCTAC | 7.57 RPM ratio (pull-down/input)
9 | GATGATTGTTCTCCCAGCTGATGAATTAAAGTGCTCGAGTAAACAAATTTTCCTAATCTTTCTGTTCAAGCGCCATCTAC | 0.358 RPM ratio (pull-down/input)
10 | GATGATTGTTCTCCCAGCTGATGAATTTTATGCATCGAGTAAACAAATTTTCCTAATCTTTCTGTTCAAGCGCCATCTAC | 1.54 RPM ratio (pull-down/input)
11 | GATGATTGTTCTCCCAGCTGATGAATTCGTATATTCGAGTAAACAAATTTTCCTAATCTTTCTGTTCAAGCGCCATCTAC | 2.61 RPM ratio (pull-down/input)
12 | GATGATTGTTCTCCCAGCTGATGAATTCGAGCCATCGAGTAAACAAATTTTCCTAATCTTTCTGTTCAAGCGCCATCTAC | 1.13 RPM ratio (pull-down/input)
13 | GATGATTGTTCTCCCAGCTGATGAATTATTTGTCTCGAGTAAACAAATTTTCCTAATCTTTCTGTTCAAGCGCCATCTAC | 2.46 RPM ratio (pull-down/input)
14 | GATGATTGTTCTCCCAGCTGATGAATTAAGCGGATCGAGTAAACAAATTTTCCTAATCTTTCTGTTCAAGCGCCATCTAC | 0.341 RPM ratio (pull-down/input)
15 | GATGATTGTTCTCCCAGCTGATGAATTTTTTGACTCGAGTAAACAAATTTTCCTAATCTTTCTGTTCAAGCGCCATCTAC | 0.273 RPM ratio (pull-down/input)
16 | GATGATTGTTCTCCCAGCTGATGAATTTTATACATCGAGTAAACAAATTTTCCTAATCTTTCTGTTCAAGCGCCATCTAC | 0.598 RPM ratio (pull-down/input)
17 | GATGATTGTTCTCCCAGCTGATGAATTGCGCATTTCGAGTAAACAAATTTTCCTAATCTTTCTGTTCAAGCGCCATCTAC | 8.05 RPM ratio (pull-down/input)
18 | GATGATTGTTCTCCCAGCTGATGAATTAGTCGGATCGAGTAAACAAATTTTCCTAATCTTTCTGTTCAAGCGCCATCTAC | 0.297 RPM ratio (pull-down/input)
19 | GATGATTGTTCTCCCAGCTGATGAATTTGTTGACTCGAGTAAACAAATTTTCCTAATCTTTCTGTTCAAGCGCCATCTAC | 7.34 RPM ratio (pull-down/input)
20 | GATGATTGTTCTCCCAGCTGATGAATTGTGTTGGTCGAGTAAACAAATTTTCCTAATCTTTCTGTTCAAGCGCCATCTAC | 6.68 RPM ratio (pull-down/input)

Row | Sequence | binding signal
21 | GATGATTGTTCTCCCAGCTGATGAATTGGTGAGGTCGAGTAAACAAATTTTCCTAATCTTTCTGTTCAAGCGCCATCTAC | 0.385 RPM ratio (pull-down/input)
22 | GATGATTGTTCTCCCAGCTGATGAATTCAGCATGTCGAGTAAACAAATTTTCCTAATCTTTCTGTTCAAGCGCCATCTAC | 4.71 RPM ratio (pull-down/input)
23 | GATGATTGTTCTCCCAGCTGATGAATTATGCAACTCGAGTAAACAAATTTTCCTAATCTTTCTGTTCAAGCGCCATCTAC | 6.6 RPM ratio (pull-down/input)
24 | GATGATTGTTCTCCCAGCTGATGAATTTATTCTGTCGAGTAAACAAATTTTCCTAATCTTTCTGTTCAAGCGCCATCTAC | 0.533 RPM ratio (pull-down/input)
25 | GATGATTGTTCTCCCAGCTGATGAATTGAACTGGTCGAGTAAACAAATTTTCCTAATCTTTCTGTTCAAGCGCCATCTAC | 0.209 RPM ratio (pull-down/input)
26 | GATGATTGTTCTCCCAGCTGATGAATTTAGGCATTCGAGTAAACAAATTTTCCTAATCTTTCTGTTCAAGCGCCATCTAC | 5.38 RPM ratio (pull-down/input)
27 | GATGATTGTTCTCCCAGCTGATGAATTTTGTGCTTCGAGTAAACAAATTTTCCTAATCTTTCTGTTCAAGCGCCATCTAC | 1.87 RPM ratio (pull-down/input)
28 | GATGATTGTTCTCCCAGCTGATGAATTTCGCATCTCGAGTAAACAAATTTTCCTAATCTTTCTGTTCAAGCGCCATCTAC | 6.74 RPM ratio (pull-down/input)
29 | GATGATTGTTCTCCCAGCTGATGAATTTCATTGGTCGAGTAAACAAATTTTCCTAATCTTTCTGTTCAAGCGCCATCTAC | 1.11 RPM ratio (pull-down/input)
30 | GATGATTGTTCTCCCAGCTGATGAATTTGATTGTTCGAGTAAACAAATTTTCCTAATCTTTCTGTTCAAGCGCCATCTAC | 6.32 RPM ratio (pull-down/input)
31 | GATGATTGTTCTCCCAGCTGATGAATTATGCCTATCGAGTAAACAAATTTTCCTAATCTTTCTGTTCAAGCGCCATCTAC | 2.91 RPM ratio (pull-down/input)
32 | GATGATTGTTCTCCCAGCTGATGAATTTATCGAATCGAGTAAACAAATTTTCCTAATCTTTCTGTTCAAGCGCCATCTAC | 0.374 RPM ratio (pull-down/input)
33 | GATGATTGTTCTCCCAGCTGATGAATTCTGTTGATCGAGTAAACAAATTTTCCTAATCTTTCTGTTCAAGCGCCATCTAC | 6.26 RPM ratio (pull-down/input)
34 | GATGATTGTTCTCCCAGCTGATGAATTTAAAGACTCGAGTAAACAAATTTTCCTAATCTTTCTGTTCAAGCGCCATCTAC | 0.245 RPM ratio (pull-down/input)
35 | GATGATTGTTCTCCCAGCTGATGAATTCTGGGGGTCGAGTAAACAAATTTTCCTAATCTTTCTGTTCAAGCGCCATCTAC | 0.456 RPM ratio (pull-down/input)
36 | GATGATTGTTCTCCCAGCTGATGAATTTTTTTACTCGAGTAAACAAATTTTCCTAATCTTTCTGTTCAAGCGCCATCTAC | 0.35 RPM ratio (pull-down/input)
37 | GATGATTGTTCTCCCAGCTGATGAATTGCATCTCTCGAGTAAACAAATTTTCCTAATCTTTCTGTTCAAGCGCCATCTAC | 4.07 RPM ratio (pull-down/input)
38 | GATGATTGTTCTCCCAGCTGATGAATTGTGTTAGTCGAGTAAACAAATTTTCCTAATCTTTCTGTTCAAGCGCCATCTAC | 5.98 RPM ratio (pull-down/input)
39 | GATGATTGTTCTCCCAGCTGATGAATTTTATGACTCGAGTAAACAAATTTTCCTAATCTTTCTGTTCAAGCGCCATCTAC | 0.491 RPM ratio (pull-down/input)
40 | GATGATTGTTCTCCCAGCTGATGAATTTATTTATTCGAGTAAACAAATTTTCCTAATCTTTCTGTTCAAGCGCCATCTAC | 5.86 RPM ratio (pull-down/input)
